The structures appear in SMILES notation. This is part of a sample that, as a whole, favours compounds with a hit. Of some 83,000 tested, about 20% had one in any assay.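 48-hour exposure, single concentration, 96-well plates; percent growth endpoint where 0 means no net growth. Active: below 10.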 A number with no mark means an inactive call. The source made the active and inactive calls.

For this assay, the system named is SK-MEL-5 melanoma. Kind of assay: NCI-60 one-dose screen, 48 h (100 = growth as untreated, 0 = no growth, -100 = all killed). As to conditions: 10 µM unless noted.
Take `CCCCC[C@H]1CC=C2C(=O)C=C[C@@H]2CC=CCCCC(=O)O[C@@H](CCCCC)CC=C2C(=O)C=C[C@@H]2CC=CCCCC(=O)O[C@@H](CCCCC)CC=C2C(=O)C=C[C@@H]2CC=CCCCC(=O)O1`: the growth is -76.7% [8.75 µM] (active).
As for `CCC(CC)C(=O)OC(C)COc1ccc(C(C)(C)C)cc1` (configuration not stated), the growth was 98.7%.
Consider `CC/C(=N/NC(N)=O)c1ccccc1`, for which the growth is 102%.
The figure for `N#CC1=C(N)Oc2c(sc3c(F)cccc23)C1c1ccc(Cl)cc1` (configuration not stated) is 18.1%; for `CCCCC[C@H]1C/C=C2/C(=O)C(Cl)=C[C@@H]2C/C=C\CCCC(=O)O[C@@H](CCCCC)C/C=C2/C(=O)C(Cl)=C[C@@H]2C/C=C\CCCC(=O)O1` it is -94.4% (active).
On to `c1ccc(-c2nc(Nc3ccc(-c4nc5ccccc5[nH]4)cc3)nc(N3CCOCC3)n2)cc1`, for which the growth is -95.4% (active).
Turning to `Fc1ccc2c(c1)c(-c1nc(-c3c[nH]c4ncccc34)cs1)cn2CCCN1CCCCC1`, the growth was -52% (active).
In the case of `CN(C)c1ccc(N=C2C=CC(=O)C=C2)cc1`, the growth is 87.2%.
The figure for `Cc1ccncc1C(=O)O` is 106%; for `COc1cc2ncnc(Nc3ccc(Oc4ccnc(C)c4)c(C)c3)c2cc1NC(=O)CC1CCSS1` (configuration not stated) it is -89.1% (active).
For the compound `O=C1Nc2ccccc2/C1=C/c1cn(CCCn2c3ccccc3c(=O)c3ccccc32)c2ccccc12`, the growth was 74.7%.
For `CCCCC[C@H]1CC=C2C(=O)C(Cl)=C[C@@H]2CC=CCCCC(=O)O[C@@H](CCCCC)CC=C2C(=O)C(Cl)=C[C@@H]2CC=CCCCC(=O)O[C@@H](CCCCC)CC=C2C(=O)C(Cl)=C[C@@H]2CC=CCCCC(=O)O1`, the growth was 62.2% [8 µM].

(Values after PubChem BioAssay (NCI).)
